Rows were chosen to be rich in hits. Some 0.83% of all compounds tested hit in one or more screens of this group.
Menin-MLL TR inh: qHTS Assay for Inhibitors Targeting the Menin-MLL Interaction in MLL Related Leukemias: Competition With Texas Red Labeled MLL-derived Mutant Peptide. O00255. Menin + Texas Red MLL mutant peptide, fluorescence polarization. Potency, µM (top dose mostly 61.6 µM), inactives show at the top dose FP activity change, negative = inhibition, hits mostly inhibitors. actives 0.23% (n = 270,000). AID 1768, 2009; active = well fitted inhibition curve with a large enough effect in the polarisation, with a control signal flat, not every such curve was filed as active; inconclusive = small, poorly fitted or top-dose-only effect, or effect the other way, or a change in a side signal; inactive = no such curve, though single readings can be large or run the other way; the % refers to the polarisation; note: potency is the fitted concentration of half-maximal effect; % of control where 0% means no effect
CtBP-E1A inh: qHTS Assay for Inhibitors of the CtBP/E1A Interaction; AlphaScreen GST-E1A/His-CtBP binding, 1536-well; hits give low values; activity change, % (concentration not given with the values); actives 0.49% (n = 340,000); note: % is set by controls: 0 for no effect and ±100 for the full control effect
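AlphaScreen with 125 nM GST-E1A and 125 nM His-CtBP (5X stocks) in Tris pH 8.0, 300 mM NaCl, BSA, Tween 20, TCEP. Compounds preincubated 2 h at 37 deg C, then glutathione donor/nickel acceptor beads added for 1 h at 37 deg C in dark.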
GLS inh: qHTS for Inhibitors of Glutaminase (GLS); actives 0.21% (n = 410,000); Potency, µM (top dose mostly 45.5 µM), inactives show at the top dose activity change, negative = inhibition, hits mostly inhibitors; GLS enzymatic activity, qHTS titration; active = well fitted inhibition curve with a large enough effect; inconclusive = small, poorly fitted or top-dose-only effect, or another doubt; inactive = no such curve, though single readings can be large or run the other way; note: potency is the fitted concentration of half-maximal effect; % is set by controls: 0 for no effect and ±100 for the full control effect
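Human kidney-isoform GLS in 45 mM KH2PO4 pH 8.2, 0.02% Tween-20, with compound, started with 1mM L-Glutamine (added stock). Glutamate oxidase/HRP/Amplex red coupled fluorescence read at start and after 30 min at RT.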
Menin MLL FP FL: qHTS Assay for Inhibitors Targeting the Menin-MLL Interaction in MLL Related Leukemias: Competition With Fluorescein Labeled MLL-derived Peptide. Fluorescence polarization, fluorescein-MLL peptide displacement from menin. FP activity change, % at 61.4 µM. 290,000 tested, under 10 active; active = well fitted curve in the direction sought with a large enough effect in the polarisation, not every such curve was filed as active; inconclusive = small, poorly fitted or top-dose-only effect, or effect the other way, or a change in a side signal; inactive = no such curve, though single readings can be large or run the other way; the % refers to the polarisation; note: % of control where 0% means no effect
CXXC DNA block: qHTS Fluorescence Polarization Assay for Inhibitors of MLL CXXC domain - DNA interaction; Histone-lysine N-methyltransferase 2A (Homo sapiens), Q03164; MLL-CXXC / FITC-HOXA9 DNA fluorescence polarization; Potency, µM (doses to about 115 µM), inactives show top-dose activity change, negative = inhibition, actives largely listed as inhibitors; actives 0.037% (n = 290,000); active = well fitted inhibition curve with a large enough effect in the polarisation, with a control signal flat, not every such curve was filed as active; inconclusive = small, poorly fitted or top-dose-only effect, or effect the other way, or a change in a side signal; inactive = no such curve, though single readings can be large or run the other way; the % refers to the polarisation; note: potency is the fitted concentration of half-maximal effect
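Purified MLL-CXXC (added from a 7 uM solution) was preincubated 5 min at ambient with pinned compounds in 50 mM Tris-HCl pH 7.5, 50 mM NaCl, 1 mM DTT, 0.05% BSA. Fluorescein-labeled HOX-A9 DNA (50 nM solution) followed, 30 min, then polarization read.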
Six1-Eya2 blk: qHTS Assay for Inhibitors of the Six1/Eya2 Interaction | Homeobox protein SIX1 (Homo sapiens) + Protein phosphatase EYA2 (Homo sapiens), … | AlphaScreen GST-Six1/His-Eya2 binding, biochemical; hits give low values | actives 0.56% (n = 360,000) | activity change, % (concentration not given with the values) | AID 651725, 2012; note: % is set by controls: 0 for no effect and ±100 for the full control effect
Target sequence (O00167 whole entry, looked up): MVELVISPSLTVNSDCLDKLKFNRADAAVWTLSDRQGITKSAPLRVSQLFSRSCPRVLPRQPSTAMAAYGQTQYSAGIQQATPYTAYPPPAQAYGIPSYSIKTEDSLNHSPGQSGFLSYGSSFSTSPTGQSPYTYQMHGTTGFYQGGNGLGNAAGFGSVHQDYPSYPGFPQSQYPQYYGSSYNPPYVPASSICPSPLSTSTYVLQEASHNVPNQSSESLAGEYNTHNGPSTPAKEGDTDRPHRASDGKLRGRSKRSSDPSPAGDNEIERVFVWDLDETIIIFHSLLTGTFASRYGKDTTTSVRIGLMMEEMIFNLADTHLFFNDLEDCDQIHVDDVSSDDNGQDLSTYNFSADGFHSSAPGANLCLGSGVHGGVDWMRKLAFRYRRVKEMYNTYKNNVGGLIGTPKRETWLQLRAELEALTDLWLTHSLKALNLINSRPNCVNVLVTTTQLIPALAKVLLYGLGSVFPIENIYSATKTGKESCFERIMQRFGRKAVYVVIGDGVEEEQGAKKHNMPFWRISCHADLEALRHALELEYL
Target sequence (Q15475 whole entry, looked up): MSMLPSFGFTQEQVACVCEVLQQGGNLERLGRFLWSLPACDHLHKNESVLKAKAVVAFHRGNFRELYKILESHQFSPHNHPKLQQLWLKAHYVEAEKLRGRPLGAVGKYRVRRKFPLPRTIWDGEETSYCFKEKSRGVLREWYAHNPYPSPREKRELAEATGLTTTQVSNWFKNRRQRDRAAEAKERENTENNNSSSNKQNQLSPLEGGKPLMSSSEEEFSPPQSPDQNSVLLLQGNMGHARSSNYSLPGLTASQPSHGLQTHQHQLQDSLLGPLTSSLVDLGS
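Homogeneous AlphaScreen proximity assay pairing GST-Six1 with His-tagged Eya2 (added as 5X mix: 250 nM and 500 nM) in 50 mM Tris pH 8.0, 300 mM NaCl, 1 mM TCEP. Glutathione donor and nickel acceptor beads; 1 h, 37 °C, dark.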
Active calls of the source: *; u = inconclusive; x = no result given; [ ] = another dose, or the depositor's remark. Cut-off read from the data, not from the text of the source, unless noted: active = activity change below about -65%; inconclusive = mostly about -30% to -63%; inactive = weaker than that.

SMILES | Menin-MLL TR inh | CtBP-E1A inh | GLS inh | Menin MLL FP FL | CXXC DNA block | Six1-Eya2 blk
O=C1c2cc(CO)cc(O)c2C(=O)c2c(O[C@@H]3OC(CO)[C@@H](O)[C@@H](O)[C@@H]3O)cccc21 (some centres undefined) | x | -4 | -10% | x | x | -3
CC1(C)C(/C=C/C=C/C=C/C=C2\N(CCCCS(=O)(=O)O)c3ccc4ccccc4c3C2(C)C)=[N+](CCCCS(=O)(=O)[O-])c2ccc3ccccc3c21 | -5% | u | 6.3µM* | 22 | -22% | u
Cc1cccc(NC(=O)CCC(=O)N/N=C/c2cc([N+](=O)[O-])ccc2O)c1 | 10% | -90* | 21% | 3 | 17% | -79*
COc1ccc(CNC(=O)CSc2cccc3cccnc23)cc1 | x | -3 | -7% | 5 | 6% | 1
COc1ccc([C@@H]2CC(=O)c3c(O)cc(O[C@H]4O[C@@H](CO[C@H]5O[C@@H](C)[C@@H](O)[C@@H](O)[C@@H]5O)[C@@H](O)[C@@H](O)[C@@H]4O)cc3O2)cc1O | u | x | -17%[20 µM] | 6[24.8 µM] | 0%[51.4 µM] | x
O=C(N/N=C/c1cc(Cl)cc([N+](=O)[O-])c1O)NC12CC3CC(CC(C3)C1)C2 | u | 5 | 8.9µM* | 0 | 6% | -13
Nc1nc(-c2ccccc2)c(N=Nc2cccc3ccccc23)s1 | u | -93* | -5% | -1 | -10% | -78*
COc1cc(Cl)cc(/C=N\NC(=O)c2ccc3c(c2)OCO3)c1O | x | u | -2% | x | x | -88*
COc1cc(C(=O)N/N=C/c2cc([N+](=O)[O-])cs2)cc(OC)c1OC | -3% | -72* | 7% | 1 | -14% | u
O=C(N/N=C/c1ccccc1O)C1CC(=O)N(c2ccc(Cl)cc2)C1 (centres undefined) | 30% | -84* | 22% | -9 | 2% | u
CCOc1cc(/C=N/NC(=O)N/N=C/c2ccc(O)c(OCC)c2)ccc1O | x | -8 | 8.9µM* | x | x | u
Cc1ccc(C(=O)NN2C(=O)/C(=C/c3cccn3C)SC2=S)cc1 | -11% | u | 4% | u | -58% | -69*
NCCCC[C@H](NC(=O)[C@@H]1CCCN1C(=O)[C@@H]1CSSC[C@H](NC(=O)CNC(=O)CNC(=O)CN)C(=O)N[C@@H](Cc2ccc(O)cc2)C(=O)N[C@@H](Cc2ccccc2)C(=O)N[C@@H](CCC(N)=O)C(=O)N[C@@H](CC(N)=O)C(=O)N1)C(=O)NCC(N)=O | x | x | 27% | x | x | x
CN(Cc1ccc(C(C)(C)C)cc1)c1cccc2ccccc12 | x | x | -2% | x | x | x
C/C(=C(/CCOC(=O)c1ccccc1)SS/C(CCOC(=O)c1ccccc1)=C(\C)N(C=O)Cc1cnc(C)nc1N)N(C=O)Cc1cnc(C)nc1N | x | x | 3% | x | x | x
Cc1c(O)ccc(/C=N/Nc2nc(-c3cccnc3)nc3ccccc23)c1O | x | x | 24% | 15 | -9% | -68*
CC(C)C[C@H](NC(=O)[C@H](CC(C)C)NC(=O)[C@H](CCC(N)=O)NC(=O)[C@H](CO)NC(=O)[C@@H]1CCCN1C(=O)[C@H](CO)NC(=O)[C@H](CO)NC(=O)[C@@H](NC(=O)[C@H](Cc1cnc[nH]1)NC(=O)[C@H](CCC(=O)O)NC(=O)[C@H](Cc1ccc(O)cc1)NC(=O)[C@H](CCCCN)NC(=O)[C@H](CCC(N)=O)NC(=O)[C@H](Cc1ccc(O)cc1)NC(=O)[C@H](CC(=O)O)NC(=O)[C@@H](NC(=O)[C@@H]1CCCN1C(=O)[C@H](CC(=O)O)NC(=O)[C@H](CC(N)=O)NC(=O)[C@H](CC(=O)O)NC(=O)CNC(=O)[C@H](CC(=O)O)NC(=O)[C@@H]1CCCN1C(=O)[C@H](CCC(N)=O)NC(=O)[C@H](Cc1ccc(O)cc1)NC(=O)[C@H](C)NC(=O)[C@H](Cc1c[nH]c2ccccc12)NC(=O)[C@H](Cc1ccccc1)NC(=O)[C@@H](NC(=O)[C@@H](N)CO)[C@@H](C)O)[C@@H](C)O)[C@@H](C)O)C(=O)N[C@@H](C)C(=O)N1CCC[C@H]1C(=O)NCC(=O)N[C@@H](CC(=O)O)C(=O)N[C@@H](Cc1ccc(O)cc1)C(=O)O | 15% | x | x | 5 | x | x
NC(CCc1ccccc1)c1csc(Nc2ccc(C(=O)NCCO)cc2)n1 (centres undefined) | x | -5 | 1% | x | x | -12
CCCCn1c(N)c(N(CCOC)C(=O)C2CCN(c3ncnc4sc(C)c(C)c34)CC2)c(=O)[nH]c1=O | x | -90* | -5% | x | x | 2
CN(C)c1ccc(C(c2ccc(N(C)C)cc2)C(O)c2ccccc2)cc1 (centres undefined) | x | -2 | 38% | x | x | -65*
CCCCNC(=S)NCc1ccc2[nH]c(C)cc2c1 | 6% | -3 | 24% | 1 | -17% | -3
O=[N+]([O-])c1cc(Cl)ccc1N1CCN(c2ccccc2O)CC1 | u | -24 | 16µM* | 3 | 20% | -27
Cc1ccc(NS(=O)(=O)c2c(C)nc3sccn3c2=O)c(Cl)c1 | x | x | -3% | x | x | x
O=C(CNC(=O)c1ccc(F)cc1)N/N=C/c1cc(Br)ccc1OC(=O)/C=C/c1ccco1 | x | u | -15% | 2 | 31% | -23
COCCNc1nc(-c2cc(C)c(C)cc2C)cs1 | -19% | -8 | 13µM* | 1 | -5% | -1
SMILES | Menin-MLL TR inh | CtBP-E1A inh | GLS inh | Menin MLL FP FL | CXXC DNA block | Six1-Eya2 blk
Cc1ccc(C)c(N=Nc2ccc(O)c3ncccc23)c1 | u | u | 13% | 2 | 1% | u
Cc1cc([N+](=O)[O-])nn1CC(=O)N/N=C/c1ccc(O)cc1O | x | u | 27% | 0 | -3% | -85*
COc1ccc(Nc2ccnc3ccccc23)cc1 | 1% | -9 | 4% | -1 | 3% | 2
c1ccc(-c2ccccn2)nc1 | 12% | -18 | -2% | -2 | -7% | -17
Cc1ccccc1-c1nn[nH]n1 | -4% | 9 | -1% | 2 | 4% | 4
CCCCCC(=O)Nc1cc(S(=O)(=O)N2CCCCC2)ccc1N1CCCCC1 | x | 2 | 4% | x | x | 3
CCCCNC(=O)Cn1nc(N2CCN(c3ccccc3OC)CC2)ccc1=O | x | x | 16% | x | x | x
COC1CC2CCC(C)[C@](O)(O2)C(=O)C(=O)N2CCCCC2C(=O)OC(C(C)CC2CCC(O)C(OC)C2)CC(=O)C(C)/C=C(/C)C(O)C(OC)C(=O)C(C)CC(C)C=CC=C/C=C\1C (some centres undefined) | -10% | x | -3% | -5 | 9% | x
CC(C)C[C@@H](NC(=O)[C@@H](Cc1ccccc1)NC(=O)c1cnccn1)B(O)O | 7% | x | 19% | 4 | 4% | x
CS(=O)(=O)Nc1ccc(-c2ccc(/C=C3\SC(N)=NC3=O)o2)cc1 | u | -68* | 3% | u | u | u
CC(O)CNc1nc2c(c(=O)n(Cc3ccc(Cl)c(Cl)c3)c(=O)n2C)n1C (centres undefined) | x | x | -14% | 2 | -1% | -2

Screening results as filed in PubChem BioAssay.
